High-throughput results from PubChem BioAssay.
Peg3 promoter: reduces Peg3 promoter-driven luciferase expression in HeLa; inhibition, % at 20 µM; AID 588405; actives 1.7% (n = 360,000); HeLa PEG-Prom luciferase reporter, luminescence, overnight;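 active means inhibition of at least 50% at 20 µM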
CF NFkB block: cystic fibrosis NF-kB activation inhibition. actives 0.86% (n = 360,000). KKLEB NF-kB-GFP reporter, PAF-induced, GFP fluorescence overnight. AID 588850. inhibition, % at 5 µM;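 active means at least 50% inhibition at 5 µM, scaled per plate between neutral and stimulator controls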;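 further: PAF is a Pseudomonas aeruginosa culture filtrate used as stimulus; plate controls were PAF-stimulated DMSO wells for no effect and unstimulated DMSO wells for full effect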
MITF TRPM1 inh: reduces MITF-dependent TRPM1 promoter luciferase signal. inhibition, % at 12.5 µM. SK-MEL-5 TRPM1 promoter luciferase, 24 h. actives 0.83% (n = 330,000);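 active means mean inhibition across replicates of 60% or more, whatever share of single replicates reaches that level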
KKLEB cytotox: CF airway cell cytotoxicity counter-screen. KKLEB CF airway cells viability, ATPlite luminescence, overnight; hits give low values; cells stimulated with P. aeruginosa culture filtrate. activity change (cytotoxicity), % at 5 µM. actives 0.36% (n = 360,000). AID 602141;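 active means corrected activity change at or below -50% at 5 µM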
B2AR ag: agonists of human beta-2 adrenergic receptor inducing internalization | P07550 | Am2.2-beta2AR cells, FAP receptor internalization, flow cytometry | response, % (no concentration beside the values) | actives 0.43% (n = 340,000) | AID 504454;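 active means response above a set limit, near 3 SD of response in nonfluorescent compounds, cut at about 42% in these data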
Target sequence (P07550 whole entry, looked up): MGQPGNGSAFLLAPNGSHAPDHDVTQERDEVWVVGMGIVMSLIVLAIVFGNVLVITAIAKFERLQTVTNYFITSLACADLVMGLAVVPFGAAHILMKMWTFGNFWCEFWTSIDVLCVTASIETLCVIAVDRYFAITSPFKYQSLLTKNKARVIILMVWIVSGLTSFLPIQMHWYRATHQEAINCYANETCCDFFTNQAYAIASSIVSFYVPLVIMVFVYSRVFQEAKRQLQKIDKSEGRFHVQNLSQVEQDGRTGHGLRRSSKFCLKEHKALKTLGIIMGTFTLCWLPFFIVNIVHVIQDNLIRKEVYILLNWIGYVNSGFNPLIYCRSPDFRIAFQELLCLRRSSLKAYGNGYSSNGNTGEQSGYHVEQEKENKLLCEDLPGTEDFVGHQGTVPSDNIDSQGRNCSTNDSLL
HIF-2a block: HIF-2a inhibition; inhibition, % at 18.8 µM; AID 624352; 786-0 RCC cells HIF-2a reporter, luciferase luminescence, overnight; actives 0.72% (n = 360,000);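 active means inhibition of the luminescence signal of 40% or more relative to plate controls, in a single-dose primary screen at 18.75 µM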
Beta2AR ag CP1: human beta-2 adrenergic receptor agonism, cherry pick; percent response (surface receptor), % at 10 µM; actives 25% (n = 1,100); Am2.2-beta2AR cells, FAP surface receptor, flow cytometry; hits give low values; AID 540358; shares compounds with B2AR ag;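 active means surface receptor percent response at or below 58%, roughly 3 SD from nonfluorescent compounds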
FAP fluor counter: counter-screen for beta-2AR agonists: fluorescence in Am2.2 cells. shares compounds with B2AR ag. FAP fluorogen flow cytometry, fluorescence counterscreen; hits give low values. calls only at 10 µM. 1,100 tested, under 10 active;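 active means percent response below a set limit in fluorescence channel 1 and below 50% in channel 8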
An asterisk follows results filed as active. The list is not random: actives were taken first. Their share in the collection is about 2.8%.

Results for Clc1ccccc1-c1ncnc2ccc(Br)cc12 ?
Peg3 promoter: 11; CF NFkB block: 0; MITF TRPM1 inh: 0; KKLEB cytotox: -9; B2AR ag: 96*; HIF-2a block: 21; Beta2AR ag CP1: 115; FAP fluor counter: inactive

What do the screens show for `CCOC(=O)c1c(NC(=O)COc2ccccc2OCC)sc2c1CC(C)(C)NC2(C)C`?
Peg3 promoter: 107*; CF NFkB block: -19; MITF TRPM1 inh: 84*; KKLEB cytotox: -3; B2AR ag: 62*; HIF-2a block: 18; Beta2AR ag CP1: 59; FAP fluor counter: inactive

Results for CN(CC(=O)N1CCN(c2ccc(F)cc2)CC1)S(=O)(=O)c1ccc(F)cc1 ?
Peg3 promoter: -20; CF NFkB block: 11; MITF TRPM1 inh: -8; KKLEB cytotox: 0; B2AR ag: -3; HIF-2a block: -20; Beta2AR ag CP1: 120; FAP fluor counter: inactive

Results for CCCCCCn1cc(CN2CC(N3CCN(Cc4cccc(C)c4)CC3)CS2(=O)=O)nn1 (stereo not drawn) ?
HIF-2a block: 0

Results for O=C(NC1CCc2ccccc21)c1cc(COc2cncc(Cl)c2)on1 (stereo not drawn) ?
Peg3 promoter: -119; CF NFkB block: 22; MITF TRPM1 inh: -32; KKLEB cytotox: 5; B2AR ag: 5; HIF-2a block: -140; Beta2AR ag CP1: 123; FAP fluor counter: inactive

How did O=C(NCC(=O)N1CCN(Cc2ccccc2)CC1)c1ccccc1Cl do in these assays?
Peg3 promoter: 2; CF NFkB block: -9; KKLEB cytotox: 7; HIF-2a block: 2

What do the screens show for `Cc1ccc(-c2cn3cccnc3n2)cc1NC(=O)c1c(-c2ccccc2Cl)noc1C`?
Peg3 promoter: 28; CF NFkB block: 8; MITF TRPM1 inh: 13; KKLEB cytotox: -6; B2AR ag: -18; HIF-2a block: 7

What do the screens show for `COc1ccc(C(C)=O)cc1CC(=O)N(Cc1ccccc1)c1ccccc1`?
Peg3 promoter: 5; CF NFkB block: -3; MITF TRPM1 inh: 11; KKLEB cytotox: -3; B2AR ag: 45*; HIF-2a block: 17; Beta2AR ag CP1: 58; FAP fluor counter: inactive

Results for c1ccc(-c2oc3ncnc(NCCCn4ccnc4)c3c2-c2ccccc2)cc1 ?
Peg3 promoter: 29; CF NFkB block: 18; MITF TRPM1 inh: 8; KKLEB cytotox: -20; B2AR ag: 8; HIF-2a block: -9

What do the screens show for `COc1ccc(OC)c(CNC(=O)c2[nH]c(C(F)(F)F)nc2-c2ccccc2)c1`?
Peg3 promoter: 20; CF NFkB block: -11; KKLEB cytotox: -1; HIF-2a block: 7

What do the screens show for `COc1ccc(NC(C)=O)c(C)c1`?
Peg3 promoter: -3; CF NFkB block: -14; MITF TRPM1 inh: 2; KKLEB cytotox: 2; B2AR ag: 19; HIF-2a block: 19

How did Cc1ccc(C)c(C(O)c2ncc(-c3ccc(C(F)(F)F)cc3)[nH]2)c1 (stereo not drawn) do in these assays?
Peg3 promoter: 21; CF NFkB block: 5; KKLEB cytotox: -2; HIF-2a block: 7

Results for COC(=O)C1=C(C(=O)OC)C(c2ccccc2O)c2sc(=O)[nH]c2S1 (stereo not drawn) ?
Peg3 promoter: -3; CF NFkB block: -2; MITF TRPM1 inh: 17; KKLEB cytotox: -10; B2AR ag: 100*; HIF-2a block: 17; Beta2AR ag CP1: 93; FAP fluor counter: inactive

Results for CCC(=O)N1CCC1(C)C(=O)NCc1ccccc1SC (stereo not drawn) ?
Peg3 promoter: -2; CF NFkB block: -20; KKLEB cytotox: 8; HIF-2a block: 1

Results for N#C/C(=C\c1c(Cl)cccc1Cl)c1nc2ccccc2o1 ?
Peg3 promoter: 11; CF NFkB block: 0; MITF TRPM1 inh: -2; KKLEB cytotox: 18; B2AR ag: -3; HIF-2a block: -5; Beta2AR ag CP1: 142; FAP fluor counter: inactive

What do the screens show for `O=C(c1ccccc1)c1ccc(OCC(O)CNCc2ccc(F)cc2)cc1` (stereo not drawn)?
Peg3 promoter: -9; CF NFkB block: 9; MITF TRPM1 inh: 4; KKLEB cytotox: -6; B2AR ag: 15; HIF-2a block: 9

Results for Cn1c(=O)c2ncn(CC(=O)NCCOc3ccccc3)c2n(C)c1=O ?
Peg3 promoter: -15; CF NFkB block: 5; MITF TRPM1 inh: 9; KKLEB cytotox: 2; B2AR ag: 7; HIF-2a block: -13

What do the screens show for `COc1ccc(C2OC(CCc3ccccc3)CC3=C2C(=O)OC(C)(C)O3)cc1` (stereo not drawn)?
Peg3 promoter: 14; CF NFkB block: 15; KKLEB cytotox: 2; HIF-2a block: 9

What do the screens show for `CCC(=O)N1C(Cc2ccccc2)COC1(C)C` (stereo not drawn)?
Peg3 promoter: 14; CF NFkB block: -1; MITF TRPM1 inh: -4; KKLEB cytotox: 3; B2AR ag: -1; HIF-2a block: 7; Beta2AR ag CP1: 105; FAP fluor counter: inactive

How did NNc1nc(-c2ccccc2Cl)c2cc(Br)ccc2n1 do in these assays?
Peg3 promoter: 10; CF NFkB block: -10; MITF TRPM1 inh: 7; KKLEB cytotox: -4; B2AR ag: 4; HIF-2a block: 33

What do the screens show for `CC(Sc1nc(-c2ccccc2)cc(C(F)(F)F)n1)C(=O)N1CCCC1` (stereo not drawn)?
Peg3 promoter: 10; CF NFkB block: -39; KKLEB cytotox: 11; B2AR ag: 54*; HIF-2a block: 11; Beta2AR ag CP1: 55*; FAP fluor counter: inactive

What do the screens show for `COc1cc2oc(=O)cc(CN3CCN(c4ccccc4F)CC3)c2cc1Cl`?
Peg3 promoter: 11; CF NFkB block: 0; KKLEB cytotox: -3; HIF-2a block: 10

Results for CC(C)C(=O)N1CCC1(C)C(=O)NS(=O)(=O)c1cccs1 (stereo not drawn) ?
Peg3 promoter: -3; CF NFkB block: 4; KKLEB cytotox: 0; HIF-2a block: -13

What do the screens show for `O=C(O)c1cccc(N2C(=O)C=CC2=O)c1`?
Peg3 promoter: 13; CF NFkB block: -5; KKLEB cytotox: -1; HIF-2a block: 15

Results for Cc1nc(SCC(=O)NC2CCCC2)c2oc3ccccc3c2n1 ?
Peg3 promoter: 7; CF NFkB block: 6; KKLEB cytotox: -2; HIF-2a block: 10
